Source: PubChem
CHO-K1 Ca antag – nonselective inhibitor or artifact in parental CHO-K1 cells. AID 602250. ATP-induced calcium, Fluo-8 fluorescence. inhibition, % at 3 µM. 360,000 compounds, 0.6% hits;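 active means inhibition above a per-plate cutoff, the plate's mean sample inhibition plus 3 SD, cut at about 24% in these data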;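 further: 0% = DMSO plus EC80 ATP and 100% = DMSO alone without ATP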
M1 ag – human M1 muscarinic receptor agonism. CHO-K1 hM1, Fluo-8 calcium fluorescence, agonist mode; 0% DMSO, 100% acetylcholine EC100. activation, % at 3 µM. 360,000 compounds, 0.33% hits. AID 588814;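 active means activation above the run's mean compound activation plus 3 SD, cut at about 16% in these data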;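 further: peak over basal fluorescence ratio within a 140 s kinetic read after compound addition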
Target sequence (P11229 whole entry, looked up): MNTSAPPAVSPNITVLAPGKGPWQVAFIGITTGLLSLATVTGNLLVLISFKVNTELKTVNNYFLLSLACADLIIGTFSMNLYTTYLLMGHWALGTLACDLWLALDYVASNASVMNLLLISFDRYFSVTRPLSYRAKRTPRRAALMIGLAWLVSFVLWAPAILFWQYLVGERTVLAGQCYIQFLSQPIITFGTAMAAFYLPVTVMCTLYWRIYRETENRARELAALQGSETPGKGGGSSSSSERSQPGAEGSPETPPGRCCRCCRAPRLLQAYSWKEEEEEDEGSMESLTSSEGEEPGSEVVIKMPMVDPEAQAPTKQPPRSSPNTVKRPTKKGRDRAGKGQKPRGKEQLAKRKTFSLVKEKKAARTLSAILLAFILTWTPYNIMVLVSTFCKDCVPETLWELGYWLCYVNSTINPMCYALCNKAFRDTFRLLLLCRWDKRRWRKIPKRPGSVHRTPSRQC
M1 PAM parental – M1 PAM counterscreen hit in parental CHO-K1 cells; ATP EC20, Fluo-8 calcium fluorescence; 0% at ATP EC20, 100% at ATP max; activation, % at 3 µM; 360,000 compounds, 0.02% hits; AID 602247;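 active means activation above the run cutoff, the mean activation of all test compounds plus 3 SD, cut at about 40% in these data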;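 further: peak over basal fluorescence ratio in a 140 s read after ATP addition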
M1 PAM – potentiates human M1 receptor response to acetylcholine; P11229; CHO-K1 hM1, Fluo-8 calcium fluorescence, ACh EC20; 0% = ACh EC20, 100% = maximal ACh; activation, % at 3 µM; 360,000 compounds, 0.088% hits; AID 588819; in the data active means activation above about 19%, passing the limit was not always enough
M1 antag – antagonists of human M1 muscarinic receptor; P11229; CHO-K1 hM1, Fluo-8 calcium fluorescence, ACh EC80 antagonist; inhibition, % at 3 µM; 360,000 compounds, 1.3% hits; AID 588852;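 active means percent inhibition above its own plate's cutoff, namely the mean of that plate's compound wells plus 3 SD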;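 further: peak over basal fluorescence ratio during 140 s after agonist addition; 0% = ACh EC80 plus DMSO and 100% = DMSO alone without agonist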
M1 ag parental – M1 agonist counterscreen hit in parental CHO-K1 cells. Fluo-8 calcium fluorescence; scaled to maximal ATP response, vehicle zero. activation, % at 3 µM. 360,000 compounds, 0.48% hits. AID 602248; in the data active means activation above about 15%;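 further: untransfected CHO-K1 host cells lacking M1 receptor as counterscreen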
Numbers without * were called inactive; · = no result shown. Only some compounds are listed: those with a hit (about 2.3% of all), similar ones and a draw of the others.

SMILES | CHO-K1 Ca antag | M1 ag | M1 PAM parental | M1 PAM | M1 antag | M1 ag parental
CC12CC3CC(C1)CC(C(=O)NNC(=O)c1ccncc1)(C3)C2 | -11.7 | -7.8 | 8.7 | -29.8 | 63.3* | 0.3
Cc1cc(C(=O)CCC(=O)N2CCN(c3ccccc3)CC2)c(C)s1 | -9.6 | -4.8 | 4.6 | 6.6 | -9.9 | 1.0
Cc1ccc(CS(=O)Cc2ccc(C(=O)N3CCN(c4ccccn4)CC3)o2)cc1 (centres undefined) | -6.8 | 0.7 | -3.9 | -6.3 | 6.5 | 6.2
CC1(C)C(C=C(Cl)Cl)C1C(=O)N1CCN(Cc2ccccc2)CC1 (centres undefined) | -11.0 | -7.0 | 12.8 | -23.2 | 41.8* | 1.4
COC(=O)CCCCCCCCCC[N+]1(C)CCCCC1 | -2.8 | -14.1 | 16.2 | -27.0 | 63.5* | -0.4
CC(C)C[C@H]1CN([C@@H](Cc2ccccc2)CN2CCC[C@@H]2CN2C(=O)C(=O)NC[C@@H]2Cc2ccc(O)cc2)C(=O)C(=O)N1CC1CCCCC1 | 30.2* | 6.8 | -7.8 | 1.8 | 15.5 | -0.1
Cc1c(NC(=S)NC(=O)c2ccc(Cl)cc2)c(=O)n(-c2ccccc2)n1C | -2.4 | -3.2 | 14.3 | -8.2 | 20.0 | 5.7
CCOCCn1ccc2c(OCC(=O)Nc3cc(OC)ccc3OC)cccc2c1=O | -11.0 | -3.8 | -13.1 | -8.2 | 8.3 | 2.6
Cc1ccc(OCC(=O)Nc2ccc(S(=O)(=O)N3CCCCC3)cc2)c([N+](=O)[O-])n1 | -8.5 | -4.2 | 21.1 | -22.0 | 44.6* | 4.3
C[C@H]1CN=C(N(C)C)N1CC1CCCC1 | -9.9 | 11.6 | 10.2 | -3.6 | 4.5 | 0.9
O=C1COc2ccc(C(=O)CSc3nnc(NCc4ccccc4)s3)cc2N1 | 4.3 | 1.0 | 6.3 | -3.4 | -1.1 | 17.0*
Cc1cccc2c1N(CCOc1ccc(C(C)(C)C)cc1)C(=O)C2=O | 4.7 | 20.9* | -4.1 | -7.1 | -0.8 | -0.3
O=C(c1cc(-c2ccncc2)nc2ccc(Br)cc12)N1CCN(Cc2ccc3c(c2)OCO3)CC1 | 20.9 | -3.6 | -4.8 | -15.3 | 43.0* | 6.5
O=C(c1ccc(-c2ccccc2)cc1)C1CCCN(Cc2ccncc2)C1 (centres undefined) | 1.3 | -12.8 | 15.2 | -16.5 | 11.5 | 7.5
c1ccc(COc2ccc(OCCCCN3CCCC3)cc2)cc1 | -8.2 | -3.7 | 25.3 | -20.6 | 35.4* | 7.2
Cc1noc(C)c1S(=O)(=O)N(Cc1ccccc1)C(C)C | -8.7 | -0.1 | 1.9 | -1.0 | 2.1 | -0.2
COc1cc(Nc2c3c(nc4ccccc24)CCCC3)cc(OC)c1OC | 4.4 | -13.2 | 6.9 | -7.8 | 13.8 | 16.9*
C(#CCN1CCOCC1)COCCCOC(c1ccccc1)c1ccccc1 | -36.3 | -9.8 | -8.8 | -3.7 | -2.9 | 0.2
CN(C)CC(c1ccccc1)c1ccccc1 | -3.7 | -8.7 | 18.4 | 4.7 | -15.1 | 1.5
CCN(CC)CCNC(=O)C1(c2ccccc2)CCCCC1 | -12.4 | -7.8 | 12.1 | -23.3 | 40.4* | 1.1
CCC(C(=O)N1CCOCC1)n1nc(C)c2sc3ccccc3c2c1=O (centres undefined) | -6.4 | -0.9 | -10.8 | 7.5 | -15.4 | 1.4
CCOc1ccc(C(=O)NC2CC3CCCC(C2)N3Cc2ccccc2)cc1 (centres undefined) | -3.5 | -10.0 | -11.6 | -22.3 | 37.9* | -0.3
O=C(CCCNC(=O)c1ccc(Cl)cc1)Nc1ccc(F)c(S(=O)(=O)N2CCOCC2)c1 | -0.9 | -4.1 | 22.9 | 2.4 | 2.6 | 0.8
Cc1ccc(CC(=O)Nc2ccc(S(=O)(=O)Nc3nccc(C)n3)cc2)cc1 | -8.8 | -0.1 | 5.4 | 6.1 | -8.0 | -0.6
O=S1(=O)C[C@H](N2CC[C@@H](O)C2)[C@@H](COCc2ccccc2)N1 | 26.9* | -4.7 | -7.9 | -0.8 | 7.6 | -0.2
SMILES | CHO-K1 Ca antag | M1 ag | M1 PAM parental | M1 PAM | M1 antag | M1 ag parental
O=C(Nc1nnc(-c2cccs2)o1)c1cccc(C(F)(F)F)c1 | 5.4 | 40.7* | 17.1 | -7.7 | -4.0 | 32.0*
Cc1cccc(NC(=O)CSc2nc(=O)n(CCCN3CCOCC3)c3c2CCCC3)c1C | -16.4 | -8.5 | 22.5 | 8.8 | -19.2 | 0.4
Cc1ccc(SCC(=O)OCC(=O)NC(C)c2ccc(Br)cc2)cc1 (centres undefined) | -15.6 | -2.7 | 14.6 | 2.3 | -2.4 | 0.6
Cc1ccccc1OCc1nc2ccccc2n1C | -12.6 | -5.9 | 20.1 | 5.1 | -9.0 | 0.1
CCN1/C(=C/C=C/C=C/C=C/c2sc3ccccc3[n+]2CC)Sc2ccccc21 | -7.7 | -8.0 | 10.7 | -1.6 | 0.3 | -0.3
O=C(CN1C(=O)NC2(CCCCCC2)C1=O)N1CCCCC1 | -7.5 | -3.3 | 8.9 | 2.5 | 4.6 | 2.4
Cn1c(=O)[nH]c(=O)c2c1nc(NCc1ccccc1)n2CCCc1ccccc1 | 25.6* | -0.1 | -10.0 | -10.5 | 9.7 | -0.5
CCN1C(=O)[C@@H]2[C@@H](c3ccc(-c4ccc(F)cc4)cc3)N3CCCC[C@@]3(C(=O)OC)[C@@H]2C1=O | -18.9 | -1.8 | 5.7 | 4.5 | -7.3 | -0.5
CCOc1cc(C2C(C#N)=C(N)SC(N)=C2C#N)ccc1OCCN1CCOCC1 | 6.7 | -10.5 | -2.1 | 3.3 | -0.5 | 0.3
CCOC(=O)C1CCCN(c2nc3c(C)cccn3c(=O)c2/C=C(\C#N)C(=O)NCc2ccco2)C1 (centres undefined) | -18.0 | 62.5* | 10.1 | -24.6 | 76.1* | 1.6
Nc1cccc2c1C(=O)N(C(=O)c1ccc(Cl)c(S(=O)(=O)N3CCCCCC3)c1)C2=O | -3.0 | -3.0 | 10.4 | 2.4 | -24.2 | 0.1
CCN(CC)CCOC(=O)C(c1ccccc1)C1CCCCC1 (centres undefined) | 4.2 | -6.8 | -7.3 | -26.8 | 99.1* | 0.0
Cc1cc(O)c(C(=O)/C=C/c2cccc([N+](=O)[O-])c2)c(=O)o1 | -17.9 | -3.7 | 30.2 | 3.8 | -6.6 | 1.7
N#CCCN(C(=O)COC(=O)CNC(=O)c1cccs1)c1ccc(F)cc1 | -2.3 | -3.7 | -9.5 | -1.3 | 3.5 | 0.4
Cc1c2cnn(CC(=O)NCCCN3CCCCC3)c(=O)c2c(C)n1Cc1ccccc1 | 1.7 | -11.5 | 1.4 | -7.1 | 6.5 | -0.1
CCOC(=O)c1c(C)nc2sc(C(=O)Nc3ccc(OC)cc3)c(N)c2c1-c1ccc(OC)cc1 | 13.7 | -1.9 | -6.4 | -3.7 | 12.9 | 0.1
